Data from paper PMC7862700, “An all-to-all approach to the identification of sequence-specific readers for epigenetic DNA modifications on cytosine”.

Columns and labels:
Experiment in all cases: DAPPL (digital affinity profiling via proximity ligation, sequencing); 10 mM Tris-HCl pH 7.5, 50 mM NaCl, 1 mM DTT, 4% glycerol, room temperature, 30 min; GST-TFs on glutathione beads, 16-mer random dsDNA library, 0.1% formaldehyde crosslink after washing; high values mean tight binding
[1] = target: T1, FLI1 (Homo sapiens, UniProt Q01543 1-452); settings: protein: recombinant; tags: N-terminal GST; dsDNA, one strand shown
T1 sequence: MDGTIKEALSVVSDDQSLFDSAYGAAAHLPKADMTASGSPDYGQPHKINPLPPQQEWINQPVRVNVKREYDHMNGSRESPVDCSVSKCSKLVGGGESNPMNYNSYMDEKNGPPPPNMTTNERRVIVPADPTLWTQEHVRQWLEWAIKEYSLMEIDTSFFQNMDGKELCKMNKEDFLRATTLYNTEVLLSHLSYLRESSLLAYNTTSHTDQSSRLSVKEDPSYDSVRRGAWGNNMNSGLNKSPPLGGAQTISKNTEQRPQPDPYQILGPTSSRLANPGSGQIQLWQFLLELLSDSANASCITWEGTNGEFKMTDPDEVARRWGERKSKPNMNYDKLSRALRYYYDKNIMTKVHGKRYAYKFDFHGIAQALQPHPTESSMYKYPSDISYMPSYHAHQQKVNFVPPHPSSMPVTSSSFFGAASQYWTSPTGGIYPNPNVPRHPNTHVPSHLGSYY
In short: (§1)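 Each value of binding signal is a hexamer's read frequency for a factor divided by the same hexamer's frequency in the tag-only sample. Barcoded, bead-captured GST fusions of human transcription factors made in yeast were pooled with that sample and incubated with 200 nmole of a random double-stranded 16-mer DNA library in Tris/NaCl/DTT/glycerol buffer at room temperature for 30 min. Washing, 0.1% formaldehyde crosslinking, proximity ligation, PCR and Illumina NextSeq500 sequencing followed.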

[2] = target: T2, ELK1 (Homo sapiens, UniProt P19419 1-428); settings: protein: recombinant; tags: N-terminal GST; dsDNA, one strand shown
T2 sequence: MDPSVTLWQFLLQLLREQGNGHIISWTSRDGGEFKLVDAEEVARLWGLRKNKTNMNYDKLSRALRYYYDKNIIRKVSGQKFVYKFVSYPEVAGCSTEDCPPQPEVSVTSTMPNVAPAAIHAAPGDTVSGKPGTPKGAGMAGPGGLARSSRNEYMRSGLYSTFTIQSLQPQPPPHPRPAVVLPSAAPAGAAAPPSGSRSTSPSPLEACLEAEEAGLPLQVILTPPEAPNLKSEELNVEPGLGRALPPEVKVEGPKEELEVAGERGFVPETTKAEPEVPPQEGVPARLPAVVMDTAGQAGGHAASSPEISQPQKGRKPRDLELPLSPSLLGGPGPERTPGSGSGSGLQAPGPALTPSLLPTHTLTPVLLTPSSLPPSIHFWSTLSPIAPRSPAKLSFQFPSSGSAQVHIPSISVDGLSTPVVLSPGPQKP
In short: as §1

[3] = target: T3, GABPA (Homo sapiens, UniProt Q06546 1-454); settings: protein: recombinant; tags: N-terminal GST; dsDNA, one strand shown
T3 sequence: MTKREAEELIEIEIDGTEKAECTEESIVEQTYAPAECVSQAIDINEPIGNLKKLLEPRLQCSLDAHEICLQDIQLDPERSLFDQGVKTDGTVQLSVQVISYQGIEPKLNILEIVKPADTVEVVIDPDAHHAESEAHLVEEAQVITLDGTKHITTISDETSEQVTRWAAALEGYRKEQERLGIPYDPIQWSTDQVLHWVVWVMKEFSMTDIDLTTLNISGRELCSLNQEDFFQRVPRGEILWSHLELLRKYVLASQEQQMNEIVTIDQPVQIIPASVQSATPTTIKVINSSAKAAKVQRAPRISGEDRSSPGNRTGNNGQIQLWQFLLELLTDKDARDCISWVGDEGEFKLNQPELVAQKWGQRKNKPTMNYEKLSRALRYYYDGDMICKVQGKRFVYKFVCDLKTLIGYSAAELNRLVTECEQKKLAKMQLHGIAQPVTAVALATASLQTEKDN
In short: as §1

[4] = target: T4, ERG (Homo sapiens, UniProt P11308 1-479); settings: protein: recombinant; tags: N-terminal GST; dsDNA, one strand shown
T4 sequence: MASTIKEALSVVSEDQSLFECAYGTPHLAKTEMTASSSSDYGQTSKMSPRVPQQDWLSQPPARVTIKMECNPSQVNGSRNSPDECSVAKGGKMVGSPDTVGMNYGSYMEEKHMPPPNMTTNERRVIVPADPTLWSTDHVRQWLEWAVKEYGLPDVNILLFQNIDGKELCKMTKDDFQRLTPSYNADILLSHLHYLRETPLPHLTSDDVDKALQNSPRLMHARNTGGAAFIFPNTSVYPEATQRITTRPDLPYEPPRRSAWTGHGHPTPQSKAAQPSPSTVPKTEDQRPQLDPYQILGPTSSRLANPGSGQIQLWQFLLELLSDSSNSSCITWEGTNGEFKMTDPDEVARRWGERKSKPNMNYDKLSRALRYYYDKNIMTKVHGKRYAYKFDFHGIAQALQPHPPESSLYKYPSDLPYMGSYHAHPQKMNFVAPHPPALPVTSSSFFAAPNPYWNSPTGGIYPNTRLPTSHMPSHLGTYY
In short: as §1

[5] = target: ELF1 (Homo sapiens, UniProt P32519 1-619); settings: protein: recombinant; tags: N-terminal GST; dsDNA, one strand shown
Chain of ELF1 (P32519 whole entry): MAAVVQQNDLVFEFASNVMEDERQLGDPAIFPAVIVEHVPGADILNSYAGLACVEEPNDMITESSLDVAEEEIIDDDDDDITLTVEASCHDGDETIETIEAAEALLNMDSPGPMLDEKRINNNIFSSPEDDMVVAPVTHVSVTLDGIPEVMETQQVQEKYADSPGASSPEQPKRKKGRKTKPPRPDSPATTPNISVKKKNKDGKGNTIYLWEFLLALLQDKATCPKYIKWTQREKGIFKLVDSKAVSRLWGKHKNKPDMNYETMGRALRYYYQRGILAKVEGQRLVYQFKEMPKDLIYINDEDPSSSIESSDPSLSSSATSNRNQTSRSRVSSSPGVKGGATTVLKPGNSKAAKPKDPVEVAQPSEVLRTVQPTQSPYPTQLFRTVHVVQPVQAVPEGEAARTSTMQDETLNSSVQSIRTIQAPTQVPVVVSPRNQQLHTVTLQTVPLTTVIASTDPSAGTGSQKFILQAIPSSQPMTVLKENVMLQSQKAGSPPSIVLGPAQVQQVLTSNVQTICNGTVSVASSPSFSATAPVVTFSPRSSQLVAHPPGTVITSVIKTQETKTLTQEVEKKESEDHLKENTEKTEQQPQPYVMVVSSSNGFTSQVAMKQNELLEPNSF
In short: as §1

[6] = target: T5, EHF (Homo sapiens, UniProt Q9NZC4 1-300); settings: protein: recombinant; tags: N-terminal GST; dsDNA, one strand shown
T5 sequence: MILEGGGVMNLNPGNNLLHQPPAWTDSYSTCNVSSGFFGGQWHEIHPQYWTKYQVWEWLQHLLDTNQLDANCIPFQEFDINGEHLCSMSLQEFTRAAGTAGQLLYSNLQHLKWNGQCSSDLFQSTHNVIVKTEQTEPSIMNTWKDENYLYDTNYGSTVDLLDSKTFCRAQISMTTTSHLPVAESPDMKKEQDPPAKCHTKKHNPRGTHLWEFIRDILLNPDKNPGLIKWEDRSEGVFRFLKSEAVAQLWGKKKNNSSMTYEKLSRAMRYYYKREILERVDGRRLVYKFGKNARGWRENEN
In short: as §1

[7] = target: SPI1 (Homo sapiens, UniProt P17947 1-270); settings: protein: recombinant; tags: N-terminal GST; dsDNA, one strand shown
In short: as §1

[8] = target: SPIB (Homo sapiens, UniProt Q01892 1-262); settings: protein: recombinant; tags: N-terminal GST; dsDNA, one strand shown
Chain of SPIB (Q01892 whole entry): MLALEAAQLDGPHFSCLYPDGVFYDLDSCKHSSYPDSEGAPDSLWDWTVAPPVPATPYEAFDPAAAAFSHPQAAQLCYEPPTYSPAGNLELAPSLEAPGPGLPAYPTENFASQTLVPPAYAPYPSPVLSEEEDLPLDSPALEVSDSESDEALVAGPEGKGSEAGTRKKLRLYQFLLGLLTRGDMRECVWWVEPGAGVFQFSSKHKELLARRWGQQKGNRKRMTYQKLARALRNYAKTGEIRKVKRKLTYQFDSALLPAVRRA
In short: as §1

[9] = target: T6, ELK3 (Homo sapiens, UniProt P41970 1-407); settings: protein: recombinant; tags: N-terminal GST; dsDNA, one strand shown
T6 sequence: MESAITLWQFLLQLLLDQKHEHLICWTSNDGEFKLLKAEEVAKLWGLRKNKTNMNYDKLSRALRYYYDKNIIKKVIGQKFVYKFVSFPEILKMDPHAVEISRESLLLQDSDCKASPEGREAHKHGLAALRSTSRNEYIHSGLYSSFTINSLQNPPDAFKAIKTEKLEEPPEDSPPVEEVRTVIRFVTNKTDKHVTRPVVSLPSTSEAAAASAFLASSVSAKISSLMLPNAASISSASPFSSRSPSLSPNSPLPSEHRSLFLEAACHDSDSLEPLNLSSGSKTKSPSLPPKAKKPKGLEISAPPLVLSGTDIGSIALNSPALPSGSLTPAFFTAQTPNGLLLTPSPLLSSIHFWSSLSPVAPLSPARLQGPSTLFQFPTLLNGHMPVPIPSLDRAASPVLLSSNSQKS
In short: as §1

[10] = target: T7, FEV (Homo sapiens, UniProt Q99581 1-238); settings: protein: recombinant; tags: N-terminal GST; dsDNA, one strand shown
T7 sequence: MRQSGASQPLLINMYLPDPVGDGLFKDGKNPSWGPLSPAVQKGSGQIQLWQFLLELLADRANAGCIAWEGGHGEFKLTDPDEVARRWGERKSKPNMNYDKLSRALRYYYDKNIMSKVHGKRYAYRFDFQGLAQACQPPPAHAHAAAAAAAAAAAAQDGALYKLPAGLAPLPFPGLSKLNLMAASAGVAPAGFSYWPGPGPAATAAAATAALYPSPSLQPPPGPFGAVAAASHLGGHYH
In short: as §1

[11] = target: ETV5 (Homo sapiens, UniProt P41161 1-510); settings: protein: recombinant; tags: N-terminal GST; dsDNA, one strand shown
Chain of ETV5 (P41161 whole entry): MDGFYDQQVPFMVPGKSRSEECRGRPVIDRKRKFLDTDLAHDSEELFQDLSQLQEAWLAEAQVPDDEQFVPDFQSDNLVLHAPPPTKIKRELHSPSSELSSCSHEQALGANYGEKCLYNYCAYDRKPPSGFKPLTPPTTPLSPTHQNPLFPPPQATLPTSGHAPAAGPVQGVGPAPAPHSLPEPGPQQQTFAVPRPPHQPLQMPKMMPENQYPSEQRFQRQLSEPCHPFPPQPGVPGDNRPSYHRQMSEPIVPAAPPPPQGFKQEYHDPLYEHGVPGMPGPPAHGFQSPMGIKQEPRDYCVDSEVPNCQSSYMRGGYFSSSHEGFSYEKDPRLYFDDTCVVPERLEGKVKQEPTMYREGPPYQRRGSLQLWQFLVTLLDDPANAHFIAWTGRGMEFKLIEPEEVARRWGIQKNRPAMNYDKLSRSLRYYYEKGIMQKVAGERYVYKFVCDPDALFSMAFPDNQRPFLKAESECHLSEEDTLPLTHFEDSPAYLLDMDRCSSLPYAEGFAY
In short: as §1

[12] = target: HSF1 (Homo sapiens, UniProt Q00613 1-529); settings: protein: recombinant; tags: N-terminal GST; chain copies: 3; dsDNA, one strand shown
Chain of HSF1 (Q00613 whole entry): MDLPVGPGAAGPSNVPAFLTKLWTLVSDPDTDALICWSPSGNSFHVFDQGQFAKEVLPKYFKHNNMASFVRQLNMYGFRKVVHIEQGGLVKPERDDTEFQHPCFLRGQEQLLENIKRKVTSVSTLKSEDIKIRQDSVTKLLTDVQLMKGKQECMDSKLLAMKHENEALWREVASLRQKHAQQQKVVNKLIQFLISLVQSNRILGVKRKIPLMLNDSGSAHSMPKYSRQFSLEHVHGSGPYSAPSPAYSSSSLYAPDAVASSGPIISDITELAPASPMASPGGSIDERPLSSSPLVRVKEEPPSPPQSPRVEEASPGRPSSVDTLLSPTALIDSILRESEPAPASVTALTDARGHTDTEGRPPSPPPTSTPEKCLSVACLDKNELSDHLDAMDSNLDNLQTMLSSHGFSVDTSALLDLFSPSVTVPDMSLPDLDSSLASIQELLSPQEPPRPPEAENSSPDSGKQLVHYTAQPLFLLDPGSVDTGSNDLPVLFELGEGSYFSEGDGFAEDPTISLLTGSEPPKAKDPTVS
In short: as §1

[13] = target: T8, SPIC (Homo sapiens, UniProt Q8N5J4 1-248); settings: protein: recombinant; tags: N-terminal GST; dsDNA, one strand shown
T8 sequence: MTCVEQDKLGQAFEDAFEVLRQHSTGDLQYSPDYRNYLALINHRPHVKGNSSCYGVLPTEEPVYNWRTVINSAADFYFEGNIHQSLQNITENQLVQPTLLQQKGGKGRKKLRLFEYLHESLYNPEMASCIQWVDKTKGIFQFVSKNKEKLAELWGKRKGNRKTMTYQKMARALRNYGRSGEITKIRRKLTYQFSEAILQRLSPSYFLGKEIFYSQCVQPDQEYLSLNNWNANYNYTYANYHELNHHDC
In short: as §1

[14] = target: ELF4 (Homo sapiens, UniProt Q99607 1-663); settings: protein: recombinant; tags: N-terminal GST; dsDNA, one strand shown
Chain of ELF4 (Q99607 whole entry): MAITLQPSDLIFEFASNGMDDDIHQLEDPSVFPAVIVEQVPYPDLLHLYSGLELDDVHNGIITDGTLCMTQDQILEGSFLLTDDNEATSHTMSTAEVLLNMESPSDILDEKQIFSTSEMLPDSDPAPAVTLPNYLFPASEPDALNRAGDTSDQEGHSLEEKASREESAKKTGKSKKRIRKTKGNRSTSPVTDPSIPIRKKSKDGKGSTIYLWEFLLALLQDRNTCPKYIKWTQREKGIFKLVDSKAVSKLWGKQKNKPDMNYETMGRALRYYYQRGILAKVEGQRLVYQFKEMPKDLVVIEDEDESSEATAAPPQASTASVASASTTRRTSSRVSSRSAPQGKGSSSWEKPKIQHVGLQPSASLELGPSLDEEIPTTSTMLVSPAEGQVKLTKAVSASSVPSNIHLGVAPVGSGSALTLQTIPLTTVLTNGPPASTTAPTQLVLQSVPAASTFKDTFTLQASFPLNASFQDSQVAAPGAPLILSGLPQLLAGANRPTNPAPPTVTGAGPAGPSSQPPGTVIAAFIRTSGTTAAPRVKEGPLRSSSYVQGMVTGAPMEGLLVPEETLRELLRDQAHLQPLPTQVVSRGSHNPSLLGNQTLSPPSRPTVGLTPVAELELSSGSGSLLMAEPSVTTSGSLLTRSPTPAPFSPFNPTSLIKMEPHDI
In short: as §1

[15] = target: T9, ELK4 (Homo sapiens, UniProt P28324-2 1-405); settings: protein: recombinant; tags: N-terminal GST; dsDNA, one strand shown
T9 sequence: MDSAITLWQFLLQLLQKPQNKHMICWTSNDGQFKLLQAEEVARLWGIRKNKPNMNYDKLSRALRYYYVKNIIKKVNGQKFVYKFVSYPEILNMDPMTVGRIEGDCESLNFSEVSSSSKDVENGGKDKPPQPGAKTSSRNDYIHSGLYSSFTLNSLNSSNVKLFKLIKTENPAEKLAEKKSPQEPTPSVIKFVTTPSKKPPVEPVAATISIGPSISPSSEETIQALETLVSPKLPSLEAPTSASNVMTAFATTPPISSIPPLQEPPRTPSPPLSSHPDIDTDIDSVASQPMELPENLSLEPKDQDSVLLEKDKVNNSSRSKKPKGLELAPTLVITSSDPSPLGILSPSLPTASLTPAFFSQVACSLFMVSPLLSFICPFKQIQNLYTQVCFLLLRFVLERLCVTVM
In short: as §1

[16] = target: T10, ETV2 (Homo sapiens, UniProt O00321 1-342); settings: protein: recombinant; tags: N-terminal GST; dsDNA, one strand shown
T10 sequence: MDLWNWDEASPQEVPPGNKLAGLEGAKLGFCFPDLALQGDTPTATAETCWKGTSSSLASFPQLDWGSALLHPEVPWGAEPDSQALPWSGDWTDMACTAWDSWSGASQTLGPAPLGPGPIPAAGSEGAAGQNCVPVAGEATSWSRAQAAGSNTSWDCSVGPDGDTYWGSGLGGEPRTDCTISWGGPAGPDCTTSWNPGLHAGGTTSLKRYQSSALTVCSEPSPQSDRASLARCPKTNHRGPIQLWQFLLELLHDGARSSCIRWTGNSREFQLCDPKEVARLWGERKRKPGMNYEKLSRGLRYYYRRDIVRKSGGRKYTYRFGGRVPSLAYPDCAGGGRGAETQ
In short: as §1

[17] = target: T11, ELF3 (Homo sapiens, UniProt P78545 1-371); settings: protein: recombinant; tags: N-terminal GST; dsDNA, one strand shown
T11 sequence: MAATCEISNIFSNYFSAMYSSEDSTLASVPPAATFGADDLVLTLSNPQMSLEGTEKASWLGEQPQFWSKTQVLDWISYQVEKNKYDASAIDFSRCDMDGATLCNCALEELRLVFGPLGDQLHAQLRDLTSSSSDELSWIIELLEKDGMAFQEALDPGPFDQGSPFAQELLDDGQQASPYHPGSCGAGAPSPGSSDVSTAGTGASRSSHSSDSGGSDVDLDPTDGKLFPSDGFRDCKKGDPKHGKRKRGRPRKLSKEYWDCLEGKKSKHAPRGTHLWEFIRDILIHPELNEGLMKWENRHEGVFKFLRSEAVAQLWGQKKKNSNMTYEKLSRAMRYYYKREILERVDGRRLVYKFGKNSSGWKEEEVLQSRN
In short: as §1

[18] = target: CRX (Homo sapiens, UniProt O43186 1-299); settings: protein: recombinant; tags: N-terminal GST; dsDNA, one strand shown
Chain of CRX (O43186 whole entry): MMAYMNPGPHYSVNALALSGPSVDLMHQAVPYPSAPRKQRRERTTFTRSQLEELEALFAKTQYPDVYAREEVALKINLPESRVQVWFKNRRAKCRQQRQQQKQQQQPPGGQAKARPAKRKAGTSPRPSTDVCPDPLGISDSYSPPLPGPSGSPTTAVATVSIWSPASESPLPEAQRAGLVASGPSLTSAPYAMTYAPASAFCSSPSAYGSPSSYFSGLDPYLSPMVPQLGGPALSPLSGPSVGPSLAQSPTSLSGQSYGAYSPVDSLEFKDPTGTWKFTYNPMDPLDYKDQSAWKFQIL
In short: as §1

[19] = target: ETV1 (Homo sapiens, UniProt P50549 1-477); settings: protein: recombinant; tags: N-terminal GST; dsDNA, one strand shown
Chain of ETV1 (P50549 whole entry): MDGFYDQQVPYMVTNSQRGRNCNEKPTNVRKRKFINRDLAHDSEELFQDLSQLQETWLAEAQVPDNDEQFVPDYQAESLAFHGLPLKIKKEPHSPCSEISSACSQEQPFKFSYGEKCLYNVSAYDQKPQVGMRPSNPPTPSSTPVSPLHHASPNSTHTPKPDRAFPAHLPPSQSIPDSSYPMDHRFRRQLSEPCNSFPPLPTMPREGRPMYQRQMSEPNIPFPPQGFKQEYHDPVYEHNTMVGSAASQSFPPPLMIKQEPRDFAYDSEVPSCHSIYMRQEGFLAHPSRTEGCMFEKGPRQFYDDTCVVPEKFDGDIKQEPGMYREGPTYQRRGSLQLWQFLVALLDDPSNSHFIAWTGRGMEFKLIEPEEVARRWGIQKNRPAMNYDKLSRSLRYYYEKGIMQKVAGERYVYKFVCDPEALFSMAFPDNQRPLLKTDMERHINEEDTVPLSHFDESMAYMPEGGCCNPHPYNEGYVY
In short: as §1

CTAACG
binding signal [1]: 1.22 fold enrichment (6-mer frequency, TF over GST control) | binding signal [2]: 1.23 fold enrichment (6-mer frequency, TF over GST control) | binding signal [3]: 1.09 fold enrichment (6-mer frequency, TF over GST control) | binding signal [4]: 1.21 fold enrichment (6-mer frequency, TF over GST control) | binding signal [5]: 1.13 fold enrichment (6-mer frequency, TF over GST control) | binding signal [6]: 1.13 fold enrichment (6-mer frequency, TF over GST control) | binding signal [7]: 1.26 fold enrichment (6-mer frequency, TF over GST control) | binding signal [8]: 1.11 fold enrichment (6-mer frequency, TF over GST control) | binding signal [9]: 1.19 fold enrichment (6-mer frequency, TF over GST control) | binding signal [10]: 1.19 fold enrichment (6-mer frequency, TF over GST control) | binding signal [11]: 1.19 fold enrichment (6-mer frequency, TF over GST control) | binding signal [12]: 1.09 fold enrichment (6-mer frequency, TF over GST control) | binding signal [13]: 1.04 fold enrichment (6-mer frequency, TF over GST control) | binding signal [14]: 1.17 fold enrichment (6-mer frequency, TF over GST control) | binding signal [15]: 1.19 fold enrichment (6-mer frequency, TF over GST control) | binding signal [16]: 1.01 fold enrichment (6-mer frequency, TF over GST control) | binding signal [17]: 1.18 fold enrichment (6-mer frequency, TF over GST control) | binding signal [18]: 1.1 fold enrichment (6-mer frequency, TF over GST control) | binding signal [19]: 1.11 fold enrichment (6-mer frequency, TF over GST control)
